# Test results reported in article PMC4552634, “A New Set of Chemical Starting Points with Plasmodium falciparum Transmission-Blocking Potential for Antimalarial Drug Discovery” (PLoS ONE, 2015).
# In all, about 13,000 compounds went through this assay and about 3,200 (25%) showed an effect of 50% or more. The list shows a part of the results.
# Tested on: P. falciparum stage V gametocytes
# Set-up: BacTiter-Glo ATP luminescence viability of purified stage V gametocytes in 384-well plates, per cent inhibition versus DMSO
# Conditions: 48 h, 5 µM; inhibitor
row,SMILES,% Inhibition [%]
1,CCOc1c(N2CCN(CCCCNC(=O)c3ccc(NC(=O)c4ccc(Cl)cc4)cc3)CC2)ccc2ccccc12 [TCMDC-138522],6.305
2,c1cc(CNCCc2ccncc2)cc(-c2cccc(-c3nc4ccccc4[nH]3)c2)c1 [TCMDC-132858],84.49
3,Cc1[nH]c(C)c(-c2ccc(Oc3ccc(O)cc3)cc2)c(=O)c1Cl [TCMDC-136135],-17.77
4,CC(C)(C(=O)Nc1ccc(N2CCC3(CCCN(CC4CC4)C3)CC2)c(Cl)c1)c1cccc(C(F)(F)F)c1 [TCMDC-134639],-12.77
5,Cc1cc(N2CCCN(C)CC2)nc(Nc2ccc(Cl)cc2)n1 [TCMDC-137009],14.59
6,O=C(CCc1cccnc1)Nc1cccc(-c2ccc(-c3nc4ccc(C(F)(F)F)cc4[nH]3)cc2)c1 [TCMDC-132148],-27.41
7,FC(F)(F)c1ccc2[nH]c(-c3cccc(-c4cccc(CNCc5cnn(-c6ccccc6)n5)c4)c3)nc2c1.O=C(O)C(F)(F)F [TCMDC-132966],-44.07
8,Cc1cc(N[C@@H](CC(C)C)C(=O)NC2CCCC2)nc(NCCc2ccc(F)cc2)n1 [TCMDC-134791],99.38
9,CN1CCC(N(Cc2ccc(-c3ccc(C(F)(F)F)cc3)cc2)C(=O)Cn2cc(Cc3cnn(C)c3)c(=O)nc2SCc2cccc(F)c2F)CC1 [TCMDC-141337],106.7
10,CCCCCCn1ccc2c3c(N)nc(N)nc3ccc21 [TCMDC-137994],106.4
11,Cc1noc(-c2ccc(NC[C@@H](C)NC[C@H](O)c3cccc(Cl)c3)cc2)n1 [TCMDC-132027],14.57
12,Clc1ccc2c(N3CCN(CCN4CCN(c5ccnc6cc(Cl)ccc56)CC4)CC3)ccnc2c1 [TCMDC-125557],-4.056
13,Cc1cc(Nc2cccc(C(F)(F)F)c2)nc(NCc2ccccc2)n1 [TCMDC-125566],3.225
14,COc1cc(NC(=O)c2cccs2)c(C(=O)NCc2ccc(C)cc2)cc1OC [TCMDC-125007],20.88
15,Cc1nnc(-c2cccc(Nc3ccnc4cc(-c5nccs5)ccc34)c2)o1 [TCMDC-138335],93.46
16,CCCCCN1C(=O)C(c2ccccc2)(c2ccccc2)N=C1N [TCMDC-136877],-32.2
17,CCNc1cc(C(=O)N[C@@H](Cc2ccccc2)[C@H](O)CNC2CCSCC2)cc(N2CCCC2=O)c1 [TCMDC-134686],19.67
18,Cc1ccc(CNC(=O)c2cc3c(=O)n4ccccc4nc3n(CCCN3CCOCC3)c2=N)cc1 [TCMDC-125409],26.53
19,CCN(CCCN1CCCCC1)c1cc(C)nc(Nc2ccc(C(C)C)cc2)n1 [TCMDC-132454],-8.614
20,CC(=O)Nc1cccc(C(=O)Nc2cccc(-c3ccc(-c4nc5cc(C(F)(F)F)ccc5[nH]4)s3)c2)c1 [TCMDC-132138],13.04
21,CCOc1cc(Cc2cnc(N)nc2N)cc(OCC)c1OCC [TCMDC-137696],-8.766
22,COc1ccc2nccc([C@@H](O)CN3CCC(NCc4ccc5nc[nH]c(=O)c5c4)CC3)c2c1 [TCMDC-140981],0.6377

row,SMILES,% Inhibition [%]
1,CCN(CC)CCOc1ccc(C(O)(C#CC(O)(c2ccc(Br)cc2)c2ccc(OCCN(CC)CC)cc2)c2ccc(Br)cc2)cc1 (centres unmarked) [TCMDC-137199],112.4
2,O=C(Nc1cccc(CN2CCN(C(=O)c3cccc(Cl)c3)CC2)c1)c1ccco1 [TCMDC-136322],-11.21
3,O=C(Nc1ccc(Cl)c(Cl)c1)N1CCC(CNCc2cccc([N+](=O)[O-])c2)CC1 [TCMDC-141279],18.17
4,N=C(N)NCCCN(Cc1ccccc1)c1ccc(Cl)cc1 [TCMDC-131839],47.9
5,CCN(CC)CCNc1ccnc2c3ccccc3n(C)c12 [TCMDC-131844],2.979
6,CC(CNC(=N)c1cccc(C(=N)NCC(C)Oc2cccc(C3CCCCC3)c2)n1)Oc1cccc(C2CCCCC2)c1.Cl (stereo not drawn) [TCMDC-137455],116.2
7,CN1CCN(Cc2ccc(-c3ccc4c(Nc5ccc(Cl)cc5F)ccnc4c3)o2)CC1 [TCMDC-138395],-22.3
8,CC(CN1CCN(C)CC1)C(=O)Nc1ccc(-c2ccc(-c3nc4ccc(C(F)(F)F)cc4[nH]3)cc2)cc1 (centres unmarked) [TCMDC-137153],-5.664
9,CN(C)Cc1ccc(-c2cccc(NC(=O)c3cccc(Cl)c3)c2)cc1 [TCMDC-132644],-4.056
10,CCC1CN2CCc3c([nH]c4ccc(OC)cc34)C2CC1CC1NCCc2cc(OC)c(OC)cc21 (stereo not drawn) [TCMDC-142010],-39.55
11,CCn1c(Sc2ccc([N+](=O)[O-])c(C#N)c2)nnc1-c1ccc(Cl)cc1 [TCMDC-135235],96.27
12,FC(F)(F)c1ccc2[nH]c(-c3ccc(-c4cccc(CNCc5cnn(-c6ccccc6)n5)c4)s3)nc2c1.O=C(O)C(F)(F)F [TCMDC-132968],-47.17
13,Cc1cccc2nc(-c3ccc(-c4ccc(NC(=O)C(C)CN(C)C)cc4)s3)[nH]c12 (centres unmarked) [TCMDC-137115],20.93
14,CCC(CC)N1CCN(CC(=O)Nc2ccc([N+](=O)[O-])cc2C(=O)Nc2cccc(OC)c2)CC1 [TCMDC-123679],-23.44
15,CN1CCN(c2cc3c(cc2Cl)CCN3C(=O)Nc2ccc(NC(=O)c3ccc(C(F)(F)F)cc3)cc2)CC1 [TCMDC-139270],-10.1
16,COc1ccc(-n2nc(C(=O)NCCC3=CCCCC3)c3ccccc3c2=O)cc1 [TCMDC-123609],10.78
17,CN(C)S(=O)(=O)c1ccc(N2C(=O)C3C(C2=O)C2(c4ccccc4)C(=O)C3(c3ccccc3)C(c3ccccc3)=C2c2ccccc2)cc1 (centres unmarked) [TCMDC-132095],-66.42
18,COc1ccccc1-c1ccc(C(=O)NCC2CCCN(Cc3cccc(C(F)(F)F)c3)C2)s1 (stereo not drawn) [TCMDC-134360],55.62
19,Cn1c(-c2ccccc2)cc2c3c(N)nc(N)nc3ccc21 [TCMDC-137985],110.7
20,Cc1ccc(Cl)c2sc(N3CCN(C(=O)c4ccc([N+](=O)[O-])o4)CC3)nc12 [TCMDC-124311],95.54
21,Nc1ccc(Oc2ccc(Cc3cnc(N)nc3N)cc2)cc1 [TCMDC-137904],-3.731
22,CCCNCc1ccc(-c2ccc(CN(C(=O)c3nn(-c4ccccc4)nc3C)C(C)CN(C)C)cc2)nc1 (centres unmarked) [TCMDC-141551],64.23
